Bioassay records from PubChem.
SF1 inhibitor: SF-1 (human) inhibition | CHO-K1 Gal4-SF-1 LBD luciferase reporter | inhibition, % at 10 µM | 65,000 compounds, 0.55% hits | AID 525;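 active means inhibition above the mean inhibition of all tested compounds plus 3 SD, cut at about 48% in these data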;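 further: 0% = SF-1 transfected cells with DMSO and 100% = mock-transfected cells lacking SF-1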
Target sequence (Q13285 whole entry, looked up, the tested form may be a part): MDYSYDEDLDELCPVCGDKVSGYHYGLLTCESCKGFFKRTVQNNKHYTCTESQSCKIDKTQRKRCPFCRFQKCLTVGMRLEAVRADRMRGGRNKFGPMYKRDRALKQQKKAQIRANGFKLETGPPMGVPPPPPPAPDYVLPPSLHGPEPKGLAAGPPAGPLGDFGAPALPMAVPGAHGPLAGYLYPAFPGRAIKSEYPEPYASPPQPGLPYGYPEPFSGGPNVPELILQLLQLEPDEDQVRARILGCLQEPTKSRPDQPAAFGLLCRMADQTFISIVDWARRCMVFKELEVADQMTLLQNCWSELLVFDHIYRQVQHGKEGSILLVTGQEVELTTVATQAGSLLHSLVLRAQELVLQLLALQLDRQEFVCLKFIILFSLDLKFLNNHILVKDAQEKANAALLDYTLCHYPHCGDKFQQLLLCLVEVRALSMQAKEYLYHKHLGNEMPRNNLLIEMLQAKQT
Starred values were filed as active, the others as inactive. The full list was thinned out, with hits kept by preference.

SMILES	SF1 inhibitor
COc1cccc(-c2nc(CS(=O)(=O)CC(=O)N3CCN(C)CC3)c(C)o2)c1	-7
COCCNC(=O)c1ccc2ccccc2n1	-8
CCOC(=O)c1snc(C(=O)NC2CCCCC2)c1N	-106
O=C(Nc1ccc(SC(F)F)cc1)c1ccc2nccnc2c1	18
CCCC1C(c2ccc(OC)cc2)C(C#N)(C#N)C2(C#N)CC1(N)NC2=O (stereo not given)	-8
Clc1ccc(-c2nnc(NC3=NCCCCC3)o2)cc1	58*
CC(=O)c1c(C)[nH]c(C)c1C(C)=O	7
O=C1NC(NS(=O)(=O)c2ccccc2)(C(F)(F)F)C(=O)N1Cc1cccnc1 (stereo not given)	10
CCOC(=O)c1ccccc1NC(=O)c1ccc(NS(C)(=O)=O)cc1	-3
CCOC(=O)CSC(CC)C(=O)Nc1nnc(CC)s1 (stereo not given)	-20
CC1(C)CC(=O)C2=C(C1)Nc1ccccc1N=C2	-58
CN(C)c1ccc(NC(=O)Nc2cccc(Cl)c2)cc1	-64
Cc1nnc(SC(=O)N2c3ccccc3Sc3ccccc32)s1	65*
O=C(COc1ccc(-c2nnco2)cc1)NC1CCCc2ccccc21 (stereo not given)	-3
CC(=O)Nc1ccc(SCC(=O)c2cc(C)n(Cc3cccs3)c2C)cc1	58*
CN(Cc1ccccc1)C(=O)CCNS(=O)(=O)c1ccc2c(c1)oc(=O)n2C	7
CCC1C(=O)n2nc(-c3ccccc3)cc2N=C1C (stereo not given)	-91
Cc1c(C(=O)OCCOC(C)C)[nH]c2c1C(=O)CC(C)(C)C2	8
Cc1c(CCC#N)c(N2CCN(C3CCCCC3)CC2)n2c(nc3ccccc32)c1C#N	-1
c1ccn2c(Cc3nnc4ccccn34)nnc2c1	-11
Cc1cccc(-c2nc(C#N)c(NC3CCCCC3)o2)c1	-50
CC1CCCCN1CCNC(=O)CN1C(=O)COc2ccccc21 (stereo not given)	7
Cc1cccc(-n2ncc3c(N(C)C4CCCCC4)ncnc32)c1	77*
COc1ccc(-c2c(C)n([O-])c3c([n+]2=O)CCC3)cc1OC	-4
Clc1ccc(-n2ncc3c(N4CCCC4)ncnc32)cc1	61*
SMILES	SF1 inhibitor
CC(=O)c1cccc(S(=O)(=O)N2CCN(c3nc4cc(C)cc(C)c4cc3C#N)CC2)c1	1
O=C(NCCOc1ccccc1)c1ccc2c(c1)OCO2	59*
CC(=O)c1sc(NC(=O)C2(F)C(F)(F)C(F)(F)C(F)(F)C(F)(F)C2(F)F)nc1C	93*
C=CCn1c(SCc2c(C)noc2C)nc2cc(C(=O)O)ccc2c1=O	-17
COCCn1c(C)cc(C(=O)CN2C(=O)NC3(CCCCCCC3)C2=O)c1C	-43
COc1ccc(C(=O)/C=C/Nc2cccc(C)n2)cc1OC	-88
CCOC(=O)c1cc2sccc2n1CCCN1C(=O)c2ccccc2C1=O	2
O=C(Nc1ccccc1)N(O)c1ccc(Cl)cc1	-58
Fc1ccc2nc3[nH]c4ccccc4c3nc2c1	-90
O=C(COc1ccccc1)Nc1ccc(-c2nnc(-c3ccco3)o2)cc1	-66
Cc1nc(SCC(=O)Nc2c(C)n(C)n(-c3ccccc3)c2=O)[nH]c(=O)c1Cc1ccccc1	-9
CC(C)C1N=C2c3ccccc3N=C(SCc3cc(=O)n4ccccc4n3)N2C1=O (stereo not given)	28
COc1cc(C2NC(=O)NC(O)(C(F)(F)F)C2C(C)=O)cc(OC)c1OC (stereo not given)	-11
COc1ccc(-c2cc(C(F)(F)F)nc(SCC(=O)Nc3cc(C)on3)n2)cc1OC	23
Cc1cc(C)nc(Nc2nc(=O)c3ccccc3s2)n1	-31
Cc1nc(NCCc2cnc[nH]2)c2oc3ccccc3c2n1	2
O=C(NC12CC3CC(CC(C3)C1)C2)c1ccc(S(=O)(=O)N2CCOCC2)cc1	-2
CC(C)CCNC(=O)C1CCN(S(=O)(=O)c2ccc3c(c2)CCC(=O)N3)CC1	-10
Cc1oc(-c2ccc3c(c2)OCCO3)cc1C(=O)O	81*
O=C(Nc1nsc(-c2ccccc2)n1)c1cccs1	-77
Cc1ccc(Cl)cc1N1CCN(Cc2nc3c(c(=O)[nH]c(=O)n3C)n2Cc2ccccc2F)CC1	-2
COc1cc(-c2nnc3sc(-c4cccnc4)nn23)cc(OC)c1OC	18
OCC1(C2=NOC(O)(C(F)(F)F)C2)CCCCC1 (stereo not given)	14
O=C1C/C(=C/NCc2ccccc2)C(=O)N1	6
CCC(=O)Nc1nc2ccc3nc(C)sc3c2s1	-56
SMILES	SF1 inhibitor
COC(=O)c1ccc(NC(=O)CN(c2ccc(OC)cc2)S(C)(=O)=O)cc1	-75
c1ccc2sc(NC3=NCN(Cc4ccc5c(c4)OCO5)CN3)nc2c1	7
Cn1c(=O)c2nc(-c3ccc(Cl)cc3Cl)oc2c2ccccc21	-13
CCCCn1cnc2c(cnn2-c2ccc(Cl)cc2)c1=O	-65
COc1ccc(-n2nc(C(=O)NCC(=O)N3CCN(c4ccccn4)CC3)c3ccccc3c2=O)cc1	-60
Cc1cccc2cc(C#N)c(NCCNC(=O)NC3CCCCC3)nc12	15
COc1ccc(CNc2nc3c(c(=O)n(Cc4ccc(F)cc4)c(=O)n3C)n2C)cc1	5
COc1cc2c(cc1NC(=O)c1ccc3c(c1)OCO3)oc1ccccc12	-54
Cc1c(C(=O)NCc2ccco2)sc2nc(-c3ccccc3)cn12	-52
O=C(NCCCn1ccnc1)C1c2ccccc2Oc2ccccc21	5
O=C(CN(CC1CCCO1)C(=O)CCC(=O)Nc1ccccn1)NCC1CCCO1 (stereo not given)	0
FC(F)(F)c1ccc(N2CCN(c3cc(-c4ccccc4)nc4ncnn34)CC2)nc1	71*
Cn1c(=O)c2c(ncn2CCCNC2=CC(C)(C)CC(=O)C2)n(C)c1=O	8
COc1ccc(-c2nnc(SCCC(=O)O)n2C)cc1OC	14
COc1ccccc1NC(=O)N1CCN(c2ccccn2)CC1	13
Cn1c(=O)c2cc(S(=O)(=O)NCCC(=O)NCCC3=CCCCC3)ccc2n(C)c1=O	12
COc1ccc2c(c1)[nH]c1c(N3CCN(Cc4ccc5c(c4)OCO5)CC3)ncnc12	74*
Cc1ccc(-n2c(=O)cc(N3CCCCCC3)[nH]c2=O)cc1	-6
C1=C(C(c2nnnn2C2CCCCC2)N2CCCCC2)COc2ccccc21 (stereo not given)	19
COc1cccc(C(=O)Cn2c(N3CCOCC3)nc3c2c(=O)n(C)c(=O)n3C)c1	-2
Cc1ccccc1-c1nnc(-c2ccc(Br)cc2)o1	-77
N#CC(C(=O)OC1CCCCC1)c1nc2ccccc2nc1N1CCCCC1 (stereo not given)	-3
CC(C)Oc1ccc(NC(=O)Oc2ccccc2)cc1	-52
COc1ccc(NC(=O)Cn2c(=O)sc3ccccc32)c(OC)c1	12
Cc1nnc(SCCN2CCOCC2)n1C	-13
c1ccc(-c2nc(N3CCCCCC3)c3ccccc3n2)nc1	86*
COc1ccc(-c2ccc(-c3nnn(CC(C)=O)n3)cc2)cc1	-90
COc1ccc(OC)c(-c2cc(C(=O)NCc3ccco3)no2)c1	3
CC(=O)NCCc1nc2ccccc2n1Cc1ccccc1	32
